Results filed as inconclusive are left out. Values without a mark were called inactive. Calls of active or inactive are those of the source. The call rests on the fitted dose curve; in most records, active means well fitted inhibition curve with a large enough effect; inconclusive means small, poorly fitted or top-dose-only effect; inactive means flat fitted curve, though single readings scatter.

In one experiment the test system is HB3. Nature of the experiment: qHTS profiling for inhibitors of Plasmodium falciparum proliferation (AID 504749). Particulars: P. falciparum in erythrocytes, SYBR Green DNA, 72 h; series mostly up to 28.7 µM. Summed up: (§1)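 SYBR Green fluorescence (ex 485 nm, em 535 nm) reports parasite DNA after 72 h compound exposure of infected red cells at 0.3% parasitemia, 2.5% hematocrit; signal normalized to 0.29 uM artemisinin and vehicle wells.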

A further experiment concerns JCK. The experiment is described as above. Particulars: P. falciparum in erythrocytes, SYBR Green DNA, 72 h; series mostly up to 28.7 µM. Summed up:
as §1

The test system of a further experiment is N140. The description is as above. The following applies: P. falciparum in erythrocytes, SYBR Green DNA, 72 h; series mostly up to 28.7 µM. In a few lines: as §1
The test system of a further experiment is P93_24. The experiment is described as above. Particulars: P. falciparum in erythrocytes, SYBR Green DNA, 72 h; series mostly up to 28.7 µM. Summed up: as §1
The next experiment has as its system P94_40. The experiment is described as above. The following applies: P. falciparum in erythrocytes, SYBR Green DNA, 72 h; series mostly up to 28.7 µM. Summed up:
as §1

A further experiment concerns PAD. The experiment is described as above. Particulars: P. falciparum in erythrocytes, SYBR Green DNA, 72 h; series mostly up to 28.7 µM. In a few lines:
as §1

Another experiment deals with PC15. The experiment is described as above. Particulars: P. falciparum in erythrocytes, SYBR Green DNA, 72 h; series mostly up to 28.7 µM. Summed up:
as §1

For another experiment, the system named is PC26. The description is as above. Particulars: P. falciparum in erythrocytes, SYBR Green DNA, 72 h; series mostly up to 28.7 µM. Summed up: as §1
The test system of a further experiment is PC49. Described as above. Particulars: P. falciparum in erythrocytes, SYBR Green DNA, 72 h; series mostly up to 28.7 µM. Summed up: as §1
A further experiment relates to SC27B. The experiment is described as above. Particulars: P. falciparum in erythrocytes, SYBR Green DNA, 72 h; series mostly up to 28.7 µM. In a few lines:
as §1

Another experiment concerns TAB109. The description is as above. The following applies: P. falciparum in erythrocytes, SYBR Green DNA, 72 h; series mostly up to 28.7 µM. Summed up:
as §1

Another experiment deals with TAB113. Described as above. Particulars: P. falciparum in erythrocytes, SYBR Green DNA, 72 h; series mostly up to 28.7 µM. In a few lines:
as §1

Another experiment has as its system TAB165. The experiment is described as above. Particulars: P. falciparum in erythrocytes, SYBR Green DNA, 72 h; series mostly up to 28.7 µM. In a few lines: as §1
A further experiment deals with W2. Described as above. Particulars: P. falciparum in erythrocytes, SYBR Green DNA, 72 h; series mostly up to 28.7 µM. Summed up: as §1
A further experiment has as its system KB-3-1. Nature of the experiment: Cytotoxic Profiling of Annotated Libraries Using Quantitative High-Throughput Screening (AID 1296008). On max response: on the % scale 0 is the no-effect control and ±100 the full control effect. Particulars: Five cell lines viability, CellTiter-Glo ATP luminescence, 48-72 h; max response: active compounds read low. Summed up: (§2)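 Cells exposed to compounds for 48 or 72 hr at 37 degrees Celsius. Viability read as ATP-coupled luminescence with CellTiter-Glo after 10 min at room temperature.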

The next experiment deals with HEK293. The experiment is described as above. The following applies: Five cell lines viability, CellTiter-Glo ATP luminescence, 48-72 h; max response: active compounds read low. In a few lines: as §2
Another experiment has as its system HaCat. Described as above. Particulars: Five cell lines viability, CellTiter-Glo ATP luminescence, 48-72 h; max response: active compounds read low. In a few lines:
as §2

For a further experiment, the system named is GB4. The experiment in a line: qHTS profiling for inhibitors of Plasmodium falciparum proliferation (AID 504749). Particulars: P. falciparum in erythrocytes, SYBR Green DNA, 72 h; series mostly up to 28.7 µM. Summed up:
as §1

The test system of the next experiment is ICS. The experiment is described as above. The following applies: P. falciparum in erythrocytes, SYBR Green DNA, 72 h; series mostly up to 28.7 µM. Summed up:
as §1

The test system of a further experiment is CRL-7250. Nature of the experiment: Cytotoxic Profiling of Annotated Libraries Using Quantitative High-Throughput Screening (AID 1296008). On max response: on the % scale 0 is the no-effect control and ±100 the full control effect. Particulars: Five cell lines viability, CellTiter-Glo ATP luminescence, 48-72 h; max response: active compounds read low. In a few lines: as §2
Further: nearly all actives have a fitted effect of over 60% in size.
Potency means the concentration at half of the fitted maximal effect.

For the compound `CCCN1CCC[C@H](c2cccc(O)c2)C1`, the Potency result in the experiment on HB3, in the experiment with JCK, in the experiment on N140, in the experiment on P93_24, in the experiment with P94_40 and with PAD was “inactive” throughout. The Potency entry in the experiment on PC15, with PC26, in the experiment with PC49, in the experiment with SC27B, in the experiment on TAB109 and with TAB113 was “inactive” each time. The Potency entry in the experiment on TAB165 is “inactive”. Besides, the Potency in the experiment with W2 was 15.1 µM (active). Moreover, in the experiment with KB-3-1, the max response was 0.305%.

With `COc1nn(CSP(=S)(OC)OC)c(=O)s1`, in the experiment on HEK293, the Potency was 21.7 µM (active). Also, the compound was classed as inactive in the experiment on HaCat. In addition, the max response with KB-3-1 is -23.4%.

On to `CCCCc1ccc(C(=O)O)nc1`, for which the Potency result with GB4, in the experiment with HB3, with ICS, in the experiment with JCK, in the experiment with N140 and with P93_24 was “inactive” in each case. The Potency result with P94_40, with PAD, in the experiment with PC15, in the experiment on PC26, in the experiment with PC49 and with SC27B was “inactive” throughout. Moreover, the Potency entry in the experiment on TAB109, with TAB113, in the experiment on TAB165 and with W2 was “inactive” throughout. In addition, the max response with KB-3-1 is 2.2%.

As to `CCCN(CCC)c1c([N+](=O)[O-])cc(S(N)(=O)=O)cc1[N+](=O)[O-]`, the Potency with HaCat is 68.6 µM (active). Besides, the max response in the experiment with KB-3-1 is -9.77%.

Consider `CN[C@@H]1C[C@@H](c2ccc(Cl)c(Cl)c2)c2ccccc21`, for which the Potency in the experiment on ICS is 10 µM (active); in the experiment with W2, 4.78 µM (active). In addition, the Potency result in the experiment on JCK and in the experiment with TAB113 was “inactive” throughout. Moreover, in the experiment on KB-3-1, the max response is -9.15%.

With `NC(=O)CN1CC(O)CC1=O` (configuration not stated), the Potency result with GB4, in the experiment with HB3, in the experiment with ICS, in the experiment on JCK, with N140 and with P93_24 was “inactive” each time. The Potency result in the experiment on P94_40, in the experiment on PAD, in the experiment on PC15, with PC26, in the experiment on PC49 and with SC27B was “inactive” throughout. The Potency result in the experiment with TAB109, in the experiment with TAB113, in the experiment with TAB165 and in the experiment with W2 was “inactive” each time. Besides, the max response with KB-3-1 is 3.82%.

As for `COC[C@H]1OC(=O)c2coc3c2[C@@]1(C)C1=C(C3=O)[C@@H]2CC[C@H](O)[C@@]2(C)C[C@@H]1OC(C)=O`, the max response in the experiment with HaCat is -14.2%; with KB-3-1, -14.9%.

Regarding `Nc1ccc(N=Nc2ccccc2)cc1`, the max response with KB-3-1 is -15.1%.

As for `CC1=C(O)C(=O)C=C2C1=CC=C1[C@@]2(C)CC[C@@]2(C)[C@@H]3C[C@](C)(C(=O)O)CC[C@]3(C)CC[C@]12C`, the Potency is 1.48 µM (active) in the experiment with HEK293, 2.64 µM (active) in the experiment with HaCat and 2.96 µM (active) in the experiment with KB-3-1.

Turning to `CC(C)[C@H]1C(=O)N[C@H](CO)Cc2c[nH]c3cccc(c23)N1C`, the max response in the experiment on HaCat is -1.9%; with KB-3-1 it was 9.88%.

For `C=CCN1CC[C@]23CCCCC2[C@H]1Cc1ccc(O)cc13` (some centres not stated), the Potency result in the experiment on HB3, in the experiment with ICS, in the experiment with JCK, in the experiment with N140, in the experiment on P93_24 and in the experiment with P94_40 was “inactive” in each case. Moreover, the Potency result in the experiment on PAD, in the experiment with PC26, with PC49, in the experiment on SC27B, in the experiment with TAB109 and in the experiment on TAB113 was “inactive” throughout. For the same compound, in the experiment with TAB165, the Potency result was “inactive”.

As to `CC(C)NC(C)Cc1ccc(I)cc1` (configuration not stated), the Potency entry in the experiment with HB3, in the experiment on ICS, in the experiment with JCK, in the experiment with N140, in the experiment on P93_24 and in the experiment on P94_40 was “inactive” each time. Moreover, the Potency entry with PAD, with PC15, in the experiment on PC49, in the experiment on SC27B, in the experiment on TAB109 and in the experiment with TAB113 was “inactive” throughout. The Potency entry with TAB165 was “inactive”. Further, the Potency in the experiment on W2 is 10.7 µM (active). For the same compound, the max response with KB-3-1 was 2.96%.

`CC(=Cc1csc(C)n1)[C@@H]1C[C@H]2O[C@@H]2CCC[C@H](C)[C@@H](O)[C@@H](C)C(=O)C(C)(C)[C@@H](O)CC(=O)O1`: the max response with HEK293 is -79%; with HaCat, -20.3%. In the experiment with KB-3-1, the Potency was 0.0004 µM (active).

As for `CN1C2CCC1CC(OC(=O)c1cc(Cl)cc(Cl)c1)C2` (configuration not stated), the Potency result in the experiment on GB4, in the experiment with HB3, in the experiment with JCK, in the experiment on N140, in the experiment with P93_24 and in the experiment on P94_40 was “inactive” each time. For the same compound, the Potency result in the experiment on PAD, with PC15, in the experiment on PC26, with PC49, in the experiment on SC27B and in the experiment with TAB109 was “inactive” throughout. In addition, the Potency entry in the experiment on TAB113 and with TAB165 was “inactive” throughout. For the same compound, in the experiment on W2, the Potency is 10.7 µM (active).

As to `N=c1c2c(-c3ccccc3)c(-c3ccccc3)n(Cc3ccccc3)c2ncn1C1CCC(O)CC1` (configuration not stated), the Potency in the experiment on HEK293 is 0.418 µM (active). The max response in the experiment on HaCat was -23%.

For the compound `COC1=CC(C)=C[C@@H](C)[C@@H](O)[C@@H](C)CC(C)=CC=C[C@H](OC)[C@H]([C@@H](C)[C@@H](O)[C@H](C)[C@@]2(O)C[C@@H](O)[C@H](C)[C@@H](C(C)C)O2)OC1=O`, the Potency with HEK293 is 0.0118 µM (active); with KB-3-1, 0.0059 µM (active).

On to `CCCCCCCCc1ccc(O)cc1`, for which, in the experiment with HaCat, the Potency was 24.6 µM (active). Also, the max response with KB-3-1 is -0.951%.

Turning to `O=S(=O)(c1ccc(Cl)cc1)c1ccc(Cl)cc1`, the max response with KB-3-1 was -10.2%.

`C[C@]12COC(=O)C[C@@H]1CC[C@@H]1[C@H]2CC[C@@]2(C)[C@H]1CC[C@]2(C)O`: the result in the experiment with HaCat was inactive. For the same compound, the max response with KB-3-1 is 0.496%.

For the compound `CCCCOC(=O)c1ccccc1C(=O)OCc1ccccc1`, the max response in the experiment on CRL-7250 was -23.3%; in the experiment on KB-3-1, -13.6%.

With `c1cc2ccc3cccc4ccc(c1)c2c34`, the max response with KB-3-1 is -15.2%.

With `CCCN1CCO[C@@H]2c3cc(O)ccc3OC[C@@H]21`, the max response with CRL-7250 was -5.49%. The compound was called inactive in the experiment on KB-3-1.

Values taken from PubChem BioAssay (NCATS).
